Article PMC7826789 (International Journal of Molecular Sciences, 2021)

How the values were obtained:
Conditions in all cases: Compound Concentration (nM):1000
EIF2AK1 = tested on: EIF2AK1
EPHA1 = tested on: EPHA1
EPHA2 = tested on: EPHA2
EPHA3 = tested on: EPHA3
EPHA4 = tested on: EPHA4
EPHA5 = tested on: EPHA5
EPHA6 = tested on: EPHA6
EPHA7 = tested on: EPHA7
EPHA8 = tested on: EPHA8
EPHB1 = tested on: EPHB1
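Further: KINOMEscan scanMAX binding as percent activity remaining versus control; lower means stronger binding.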

Compound	Percent Control (EIF2AK1)	Percent Control (EPHA1)	Percent Control (EPHA2)	Percent Control (EPHA3)	Percent Control (EPHA4)	Percent Control (EPHA5)	Percent Control (EPHA6)	Percent Control (EPHA7)	Percent Control (EPHA8)	Percent Control (EPHB1)
COc1cccc(-c2c[nH]c3c(N/N=C/c4ccncc4)ncnc23)c1 [GW814408X]	100%	100%	96%	93%	100%	100%	100%	91%	79%	81%
Cl.c1ccc(Cc2nc3ccc(Nc4ncnc5ccccc45)cc3[nH]2)cc1 [GR269666A]	100%	100%	100%	100%	100%	100%	100%	100%	100%	100%
COc1cc(C)c(N(C)C(=O)CN(C)C)cc1Nc1nc(Nc2cccc(F)c2C(N)=O)c2cc[nH]c2n1 [GSK2219385]	100%	93%	86%	100%	95%	100%	100%	100%	94%	99%
O=C(Nc1n[nH]c2nc(-c3ccc(O)cc3)c(Br)cc12)C1CC1 [SB-725317]	14%	82%	100%	85%	86%	100%	100%	100%	100%	100%
COc1ccccc1-c1cc(/C=C2\C(=O)Nc3ncc(Br)cc32)cc(Br)c1O [GW442130X]	100%	100%	100%	98%	100%	100%	100%	100%	100%	100%
COc1cc(N2CCN(C(C)C)CC2)ccc1Nc1nc(Nc2ccc(F)cc2C(=O)NC[C@@H](O)CO)c2cc[nH]c2n1 [GSK1392956A]	100%	91%	94%	70%	100%	100%	72%	100%	100%	100%
COc1ccc2[nH]c3c4[nH]c5ccc(OC)cc5c4c4c(c3c2c1)C(=O)NC4=O [GW296115X]	86%	93%	85%	86%	86%	85%	88%	86%	87%	77%
COc1cc(/C=N/Nc2ncnc3[nH]ncc23)ccc1O [GW578748X]	100%	92%	96%	58%	74%	90%	100%	100%	100%	100%
NS(=O)(=O)c1ccc(N/N=C2\C(=O)Nc3ccc(C(=O)NCCc4c[nH]cn4)cc32)cc1 [GW300660X]	100%	100%	100%	100%	89%	100%	100%	100%	100%	100%
CC1=C(C(=O)Nc2ccc3[nH]ncc3c2)C(c2ccc3ccccc3c2)CC(=O)N1 (centres unmarked) [GSK270822A]	87%	93%	88%	85%	82%	100%	90%	98%	99%	99%
CC1=C(C(=O)Nc2ccc3[nH]ncc3c2)C(c2ccc(Cl)c(Cl)c2)CC(=O)N1 (centres unmarked) [GSK299115A]	100%	100%	98%	86%	96%	95%	100%	100%	100%	74%
CC(C)COC(=O)c1ccc2c(c1)/C(=C/Nc1ccc(S(N)(=O)=O)cc1)C(=O)N2 [GW416981X]	100%	100%	100%	100%	94%	100%	100%	100%	100%	100%
Cc1cc(O)cc(C)c1/C=C/c1cncc(C(N)=O)c1 [GW435821X]	100%	47%	62%	63%	51%	88%	100%	100%	28%	82%
NS(=O)(=O)c1ccc(Nc2ncc(-c3ccccc3)o2)cc1 [GW572399X]	100%	100%	100%	100%	97%	100%	100%	84%	81%	91%
O=C1Nc2ccc(C(=O)c3ccco3)cc2C1=Cc1cc(Cl)c(O)c(Cl)c1 [GW406108X]	100%	100%	75%	100%	89%	100%	100%	100%	100%	100%
Nc1ncnc2occ(-c3ccc(NC(=O)Nc4cc(C(F)(F)F)ccc4F)cc3)c12 [GW770249X]	100%	40%	13%	19%	5.4%	15%	29%	6%	1.1%	14%
CCS(=O)(=O)c1ccc(OC)c(Nc2ncc(-c3cccc(F)c3)o2)c1 [GW621970X]	100%	65%	100%	68%	96%	100%	100%	100%	100%	100%
Cl.O=C(Nc1ccc(Oc2ccc3[nH]c(NC(=O)c4ccco4)nc3c2)cc1)Nc1cc(C(F)(F)F)ccc1F [GW683134A]	100%	20%	15%	58%	14%	53%	35%	17%	1.1%	39%
CCS(=O)(=O)c1ccc(OC)c(Nc2ncc(-c3cccc(OC)c3)o2)c1 [GW580509X]	100%	100%	100%	94%	92%	100%	100%	100%	100%	100%
COc1ccc2cc(-c3c(-c4ccncc4)nc(-c4ccc(S(C)(=O)=O)cc4C)n3C)ccc2c1 [SB-633825]	91%	89%	76%	90%	66%	99%	63%	48%	69%	64%
